Sampled rows, rich in hits. Any-hit rate of the full collection: about 1.4%.
ugtP null kill: growth inhibition of S. aureus ugtP deletion strain | growth inhibition, % (no concentration beside the values) | S. aureus RN4220 ugtP deletion, OD600 growth, 16 h | 0.54% of 330,000 active | AID 1259309; in the data active means growth inhibition above about 68%;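 further: plate controls were untreated wells for no effect and antibiotic for full effect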
Y pestis TopoI: inhibitors of Yersinia pestis topoisomerase I; activity, % at 10 µM; AID 504884; 0.064% of 360,000 active; Y. pestis Topo-I cleavage product accumulation, plate reader; in the data active means activity above about 50%, passing the limit was not always enough; inconclusive means no clear call, values can overlap the other calls
BJeLR viability: kills HRASV12-expressing BJeLR cells | BJeLR (HRASV12) viability, CellTiter-Glo ATP luminescence, 48 h | inhibition, % (concentration not given with the values) | 0.17% of 300,000 active | AID 1554; in the data active means inhibition above about 50%; inconclusive means no clear call, values can overlap the other calls
PfHsp40 rescue: rescue of PfHsp40-mediated yeast toxicity; 0.68% of 340,000 active; growth rescue, % at 12.5 µM; AID 504582; S. cerevisiae expressing PfHsp40, growth rescue, ATP luminescence; in the data active means growth rescue above about 28%, passing the limit was not always enough; inconclusive means no clear call, values can overlap the other calls;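 further: yeast W303a lacking pdr1 and pdr3 grown in galactose medium; growth measured after three days at 30 °C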
Sa RN4220 lethal: kills Staphylococcus aureus RN4220 | inhibition, % (concentration not given with the values) | S. aureus RN4220 growth, OD600, 16 h | 0.33% of 330,000 active; in the data active means inhibition above about 85%;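 further: plate controls were untreated cells for no effect and reference antibiotic for full effect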
PrP 5UTR inh: suppresses PrP 5' UTR mRNA reporter expression. cell-based PrP 5' UTR mRNA reporter, plate reader. inhibition, % (concentration not given with the values). 0.35% of 340,000 active. AID 488862; in the data active means inhibition above about 52%; further: 0 = median of the neutral control wells
Numbers without * were called inactive.

Screening O=C(NCc1ccco1)c1cccc2c1C(=O)c1ccc(C=Cc3ccccc3)cc1S2(=O)=O returned ugtP null kill -12.5 and Sa RN4220 lethal 6.4.
`COc1cc(OC)c(NC(=S)Nc2cc(Cl)cc(Cl)c2)cc1Cl` gave ugtP null kill 93.4*, Y pestis TopoI -23.1, BJeLR viability 0.3, PfHsp40 rescue 1.1, Sa RN4220 lethal 98.9* and PrP 5UTR inh 7.4.
COC(=O)[C@]1(C)NC(c2ccc(-c3ccc(OC)cc3)cc2)C2C(=O)N(C)C(=O)C21 (stereo partly drawn) was read as ugtP null kill 2.2 and Sa RN4220 lethal 4.9.
For O=C1OCCN1/N=C/c1ccc([N+](=O)[O-])o1 the results were Y pestis TopoI -3.6, BJeLR viability -18.0, PfHsp40 rescue -1.0 and PrP 5UTR inh -7.6.
`CCOC(=O)c1cccc(NC(=O)Nc2ccc(OCC)cc2)c1` gave ugtP null kill -3.5, Y pestis TopoI -4.3, BJeLR viability 4.0, PfHsp40 rescue -1.0, Sa RN4220 lethal 2.0 and PrP 5UTR inh -8.0.
Cc1ccccc1C(=O)NC(=S)Nc1ccc(Oc2ccc(Cl)cc2)cc1 was read as ugtP null kill 86.4*, Y pestis TopoI -1.1, BJeLR viability -5.1, PfHsp40 rescue -1.1, Sa RN4220 lethal -14.3 and PrP 5UTR inh -14.7.
N#CNC(=Nc1ccccc1)SCc1ccc(C(=O)O)cc1 was read as ugtP null kill 13.7, Y pestis TopoI 8.6, BJeLR viability 0.3, PfHsp40 rescue -1.6, Sa RN4220 lethal 7.0 and PrP 5UTR inh -12.1.
Screening C=Cn1c(C(=O)O)ccc1-c1ccc(CC)cc1 returned ugtP null kill 54.9, Y pestis TopoI -0.5, BJeLR viability 3.5, PfHsp40 rescue 7.8, Sa RN4220 lethal -3.5 and PrP 5UTR inh -38.5.
Screening Cn1nnnc1N=NC(=NNc1ccccc1)c1ccccc1 returned ugtP null kill -10.6 and Sa RN4220 lethal 1.6.
Screening CC(=Cc1ccccc1)CC1=C(C)C2(CC2)[C@@]2(C)OC(=O)OC2C1=CCO (stereo partly drawn) returned ugtP null kill -0.4 and Sa RN4220 lethal 8.3.
Screening c1ccc(-c2ncc(-c3ccn[nH]3)s2)cc1 returned ugtP null kill -4.4, Y pestis TopoI -5.0, BJeLR viability 12.3, PfHsp40 rescue 64.6*, Sa RN4220 lethal 6.9 and PrP 5UTR inh -41.2.
Nc1cccc(Nc2ccccc2)c1 was read as ugtP null kill -11.6, Y pestis TopoI -15.7, BJeLR viability 8.5, PfHsp40 rescue -0.4, Sa RN4220 lethal 9.3 and PrP 5UTR inh -4.4.
Screening COc1ccc(N2CCN(C(=O)c3cc(-c4cc(OC)ccc4OC)nc4ccccc34)CC2)cc1 returned ugtP null kill 2.4, Y pestis TopoI -5.2, BJeLR viability -0.3, PfHsp40 rescue 1.2, Sa RN4220 lethal -3.6 and PrP 5UTR inh 17.4.
`CCC(C)C1CN(C(C)CN2CCCC2CN2C(N)=NCC2Cc2ccccc2)C(=N)N1CCCC1CCCC1` (stereo not drawn) gave ugtP null kill 100.2* and Sa RN4220 lethal 99.6*.
Screening COc1ccc(-c2oc(=O)c3cc(OC)c(OC)cc3c2/C=C/c2ccc(OC(C)=O)cc2)cc1 returned Y pestis TopoI -4.7, PfHsp40 rescue -1.2 and PrP 5UTR inh 2.3.
`CCn1c(SCc2ccccc2Cl)nc2ccccc21` gave ugtP null kill 91.2*, Y pestis TopoI 31.6, BJeLR viability -3.4, PfHsp40 rescue 0.3, Sa RN4220 lethal 0.2 and PrP 5UTR inh -23.3.
C=C1C(=O)C=C2CN(C(=O)c3ccccc3)[C@@](Cc3ccc(F)cc3)(C(=O)OC)[C@@H]12 was read as Y pestis TopoI 10.8, BJeLR viability 107.4*, PfHsp40 rescue -0.2 and PrP 5UTR inh -23.8.
`CC1=C(C(=O)OC2CCCC2)C(c2coc3ccccc3c2=O)C2=C(CC(C)(C)CC2=O)N1` (stereo not drawn) gave ugtP null kill 6.7, Y pestis TopoI 15.9, BJeLR viability 4.3, PfHsp40 rescue 92.9* and Sa RN4220 lethal 1.7.
Screening Oc1ccccc1N=Cc1c(O)ccc2oc3c(c12)CCCC3 returned Y pestis TopoI -4.7, BJeLR viability -7.6, PfHsp40 rescue 189.5* and PrP 5UTR inh -8.1.
`O=C1c2ccccc2NC(c2ccc(Cl)cc2Cl)N1O` (stereo not drawn) gave ugtP null kill -6.4, Y pestis TopoI -4.3, BJeLR viability 9.0, PfHsp40 rescue 292.3*, Sa RN4220 lethal -9.4 and PrP 5UTR inh 19.7.
`CN1C(=O)C(=Cc2c(OCc3cnc(Cl)s3)ccc3ccccc23)C(=O)N(C)C1=O` gave ugtP null kill 18.2, Y pestis TopoI 5.7, BJeLR viability 1.8, PfHsp40 rescue 125.2*, Sa RN4220 lethal 2.9 and PrP 5UTR inh -27.6.
`COc1cccc(-c2sc3ccc(OC)cc3c2-c2ccc(C(N)=O)cc2)c1` gave ugtP null kill 7.1, Y pestis TopoI 17.1, PfHsp40 rescue 0.1, Sa RN4220 lethal 2.3 and PrP 5UTR inh -20.8.
For O=C(NN=Cc1cc(Cl)ccc1O)c1ccccc1Br the results were ugtP null kill 16.6 and Sa RN4220 lethal 1.8.
Screening Cc1nc(Sc2ccccc2)c(C#N)c(C)c1[N+](=O)[O-] returned Y pestis TopoI 8.6, BJeLR viability -2.2, PfHsp40 rescue 26.7* and PrP 5UTR inh -21.5.
For CCOC(=O)C1=NN(c2ccccc2)C(=O)C1 the results were ugtP null kill 4.1, Y pestis TopoI -7.7, BJeLR viability -6.1, PfHsp40 rescue 112.8*, Sa RN4220 lethal 5.8 and PrP 5UTR inh -67.0.
Screening O=C(N/N=C/c1cccs1)c1cc(-c2ccncc2)nc2ccccc12 returned Y pestis TopoI 6.8, BJeLR viability 56.3*, PfHsp40 rescue -1.1 and PrP 5UTR inh -0.7.
O=C(NNC(=O)c1ccc([N+](=O)[O-])o1)c1ccccc1 was read as ugtP null kill 98.8*, Y pestis TopoI -1.7, BJeLR viability -12.5, PfHsp40 rescue -2.1, Sa RN4220 lethal 12.6 and PrP 5UTR inh -0.3.
CCC(C)Sc1cccc(-c2nc3ccc(C)cn3c2NCc2ccccc2)c1 (stereo not drawn) was read as Y pestis TopoI 42.6, BJeLR viability 0.3, PfHsp40 rescue 7.1 and PrP 5UTR inh -13.9.
O=C(c1cnc2ccccn2c1=O)N1CCCc2ccccc21 was read as ugtP null kill 1.5, Y pestis TopoI 1.8, BJeLR viability -4.1, PfHsp40 rescue 1.4, Sa RN4220 lethal 2.1 and PrP 5UTR inh -15.3.

From PubChem
